We go through eleven molecules from PubChem BioAssay (NCATS).

Results filed as inconclusive are left out. A number with no mark means an inactive call. Active and inactive are the calls of the source. The call rests on the fitted dose curve; in most records, active means well fitted inhibition curve with a large enough effect; inconclusive means small, poorly fitted or top-dose-only effect; inactive means flat fitted curve, though single readings scatter.
On the % scale 0 is the no-effect control and ±100 the full control effect; potency means the concentration at half of the fitted maximal effect.

This assay deals with HaCat. As to the kind of experiment: Cytotoxic Profiling of Annotated Libraries Using Quantitative High-Throughput Screening (AID 1296008). Further: nearly all actives have a fitted effect of over 60% in size. To be noted: Five cell lines viability, CellTiter-Glo ATP luminescence, 48-72 h; max response: stronger effect = lower value. The method in brief:
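Compounds were pin-transferred onto cells and incubated 48 or 72 hr at 37 degree Celsius, 95% humidity. CellTiter-Glo was added, plates sat 10 min at room temperature, then ATP-coupled luminescence was imaged as the viability read-out.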
`CO[C@H]1O[C@@H]2O[C@@]3(C)CCC4[C@H](C)CCC([C@H]1C)[C@]42OO3` (stereo partly specified): the max response is -12.1%.

With `C/C(=C/C=C\C=C\Cc1cnco1)[C@@H](O)C(C)(C)C(N)=O`, the max response is -5.26%.

As to `COC(=O)C[C@H]1[C@]2(C)C3=C(C)[C@H](c4ccoc4)C[C@H]3O[C@@H]2[C@H](O)C2[C@](C)(C(=O)OC)C=CC(=O)[C@@]21C` (stereo partly specified), the max response was -7.74%.

In the case of `Cc1noc(C)c1-c1cc(O)cc(C(O)c2ccccc2)c1` (stereo unspecified), the max response is -28.1%.

As to `O=C(NCCCN1CCOCC1)c1cnn2c(-c3ccccc3)cc(-c3ccccc3)nc12`, the max response was -15.4%.

As to `O=C(Nc1ccccc1)c1ccc(Nc2nnc(-c3ccc(O)cc3)c3ccccc23)cc1`, the max response was -7.55%.

`CO[C@H]1[C@@H](O)[C@H](O[C@H]2CC[C@@]3(C)C(CCC4C3CC[C@]35COC6(COC(=O)C6)C3CCC45O)C2)O[C@@H](C)[C@@H]1OC1OC(CO)C(OC2OC(CO)C(O)C(O)C2O)C(O)C1O` (stereo partly specified): the max response is -26.8%.

Consider `CC(=O)NC(C)c1cnc(-c2cnc(Oc3ccc(OC(C)C)cc3)s2)s1` (stereo unspecified), for which the max response is 2.34%.

For the molecule `CCOc1cc(C(C)(C)C)ccc1C1=NC(C)(c2ccc(Cl)cc2)C(C)(c2ccc(Cl)cc2)N1C(=O)N1CCN(CCCS(C)(=O)=O)CC1` (stereo unspecified), the Potency is 20.6 µM (active).

As to `NC(=O)CCCSc1nc(N)nc(-c2c(Cl)cc3c4c(cccc24)COC3)n1`, the Potency was 0.291 µM (active).

With `Nc1c(S(=O)(=O)c2ccccc2)c2nc3ccccc3nc2n1-c1ccc(F)cc1`, the max response was -0.67%.
